The text below walks through data of PubChem BioAssay (NCI).

Compounds without any hit were thinned out: in the full panel of roughly 83,000, 20% have a hit.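 Testing used 96-well plates and a 48-hour single-concentration exposure. Example: -40 means 40% of the starting cells died.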 A number with no mark means an inactive call. Active and inactive are the calls of the source. Rule for the calls: active = growth percent below 10; inactive = the rest.

The test system of the assay is HL-60(TB) leukemia. Put plainly: NCI-60 one-dose screen, 48 h (100 = growth as untreated, 0 = no growth, -100 = all killed). The note with it: 10 µM unless noted.
In the case of `CCN(CC)c1ccc(N=Nc2cc(Cl)ccc2Cl)c(NC(=O)CCC(=O)O)c1`, the growth is 119%. The value for `CC(C)CCN(CCCNc1c2c(nc3cc(Cl)ccc13)CCCC2)CCC(C)C` was 70.4%. For `O=C1CCCN1C1CCN(Cc2cc3ccccc3[nH]c2=O)c2ccccc21` (stereo not given), the growth was 95.6%. The result for `Cc1cccc2c3c(sc12)C(c1ccc(F)cc1)C(C#N)=C(N)O3` (stereo not given) reads -21.8% (active); that for `CC(C)(C)c1nn(-c2ccccc2)c2c1CC1(CN2Cc2ccc3c(c2)OCO3)C(=O)c2ccccc2C1=O`, 102%. As to `Oc1c(I)cc(I)cc1CNCCCN(Cc1ccccn1)Cc1ccccn1`, the growth was -27.1% (active). As for `O=C1c2cccc3cccc(c23)C(=O)N1N1C(=O)c2cccc3c(N4CCNCC4)ccc(c23)C1=O`, the growth is 64.7%. Regarding `CCOC(=O)c1c(C)[nH]c2ccc(O)cc12`, the growth was 95.7%. On to `N#CCC1CCCC1`, for which the growth was 102%.

As to `CC(C)NC(=O)N1C(=O)CCC1NNC(=O)c1ccc([N+](=O)[O-])cc1` (stereo not given), the growth was 107%.

As for `COc1ccccc1NC(=O)C1=C(C)NC(C)=C(C(=O)Nc2ccccc2OC)C1c1cccc([N+](=O)[O-])c1`, the growth is 66.7%. With `O=[N+]([O-])c1cc(C(F)(F)F)ccc1Sc1ccc(C(F)(F)F)cc1[N+](=O)[O-]`, the growth is 8.05% (active). For `COc1c(C2CC(=O)Nc3c2c(C)nn3-c2nc3ccccc3[nH]2)cc2c(c1OC)OCO2` (stereo not given), the growth was 20.7%.

As for `O=C(CN1CCOCC1)Nc1ccc(Cn2nnc3c2C(=O)c2nnn(Cc4ccc(NC(=O)CN5CCOCC5)cc4)c2C3=O)cc1`, the growth is -39.1% (active). On to `CC1Cc2c(N(C)C)ncnc2N(C)c2ccc(Cl)cc21` (stereo not given), for which the growth is -7.29% (active). As to `O=C1Nc2ccccc2/C1=C/C(=O)c1ccc(N2CCOCC2)cc1`, the growth was 49.8%. The value for `COC(OC)C1(c2ccccc2)NC(=O)NC1=O` (stereo not given) was 122%. The value for `O=C1C=CC(=O)N1c1ccc2c(c1)Cc1cc(F)ccc1-2` was 63%; that for `C#C[C@]1(O)CC[C@H]2[C@@H]3CC=C4c5sc(-c6cccc(C)c6)nc5CC[C@]4(C)[C@H]3CC[C@@]21C` was 71.8%; that for `COC1OC(C(O)C(O)CO)C(O)C(O)C1O` (stereo not given) was 108%. With `COc1ccc2c(c1)/C(=C\c1c[nH]c3ccc(OC)cc13)C(=O)N2`, the growth is 20.8%.

In the case of `CC/C=C\C/C=C\C[C@H]1C/C=C2/C(=O)C=C[C@H]2C/C=C\CCC(=O)O1`, the growth was -5.31% (active).

Turning to `O=C1CCC(=O)N1C1CCCCC1`, the growth is 92.5%. The result for `Nc1ccc(-c2nc3cc(Oc4ccc(Oc5ccc6[nH]c(-c7ccc(N)cc7)nc6c5)cc4)ccc3[nH]2)cc1` reads 103%; that for `C(=C\c1n(Cc2ccc3ccccc3c2)c(-c2ccccc2)c(-c2ccccc2)[n+]1Cc1ccc2ccccc2c1)/c1ccccc1`, -42% (active). Turning to `CCOC(=O)NC(Cc1ccccc1)c1ccccc1` (stereo not given), the growth was 94.2%. As to `COc1cc(-c2nn(-c3ccc(C(=O)O)cc3)cc2C(=O)O)ccc1O`, the growth was 46.1%. As to `CN1CCCN(C(c2ccccc2)c2ccc(Br)cc2)CC1` (stereo not given), the growth is 110%. For `O=C(N/N=C/c1ccc([N+](=O)[O-])o1)c1ccc(O)cc1`, the growth was 19.8%. For `CCCC(NC(=O)OCc1ccccc1)C(=O)O` (stereo not given), the growth was 44.9%.

With `CO[C@H]1NC(=O)N(S(=O)(=O)c2ccc(Cl)cc2)[C@@H]1OC`, the growth is 105%. Consider `CN1CCN(Cc2ccc(C(=O)Nc3cncc(C#Cc4cnc(N)c5ccccc45)c3)cc2C(F)(F)F)CC1`, for which the growth was -71.5% (active). The result for `CC(=O)OC(C(=O)c1ccccc1)c1ccccc1` (stereo not given) reads 114%; that for `C=C(CNCCO)[C@@H]1CC[C@]2(CO)CC[C@]3(C)[C@H](CC[C@@H]4[C@@]5(C)CCC(N)C(C)(C)[C@@H]5CC[C@]43C)[C@@H]12` (stereo not given in full), 32.4%; that for `NC(=O)c1cccc(-n2ccc3cc(NC(=O)c4ccc(N5CCOCC5)c(C(F)(F)F)c4)ccc32)n1`, 51.1%. The result for `COc1ccc(COc2cc3oc(=O)c4cc(C(C)O)ccc4c3cc2OC)cc1` (stereo not given) reads 73.1%; that for `S=C1SCC(c2ccccc2)S1` (stereo not given), 108%. Regarding `NC(CSC(c1ccccc1)(c1ccccc1)c1ccc2c(c1)OCO2)C(=O)O` (stereo not given), the growth was -26.2% (active). With `CC1(C)CC(=O)c2c(ccc(C(=O)C[C@H](N)CO)c2N)O1`, the growth is 44.8%. On to `COc1ccc(/C=N/NC(N)=S)cc1`, for which the growth is 88.9%.
